Experimental data reported in PubChem BioAssay (Tox21).
“And” between values parts separate entries of the source, which are not always exact repeats. Equal values may be shown once. Values without a mark were called inactive. Records with an inconclusive call do not appear. Where a call stands in place of a potency, no number is given. The source made the active and inactive calls. Unless noted, calls follow the shape of the full dose curve.

Columns and labels:
[1] = Nuclear factor erythroid 2-related factor 2/antioxidant responsive element (Nrf2/ARE) small molecule agonists: qHTS cell viability counter screen in human keratinocytes (AID 1919968; active = well fitted curve in the direction sought with a large enough effect in the repeat runs; an effect the other way counts as inactive or inconclusive; also: nearly all actives have a fitted effect of over 55% in size; also: potency is read from the fitted curve at half-maximal effect)
Method in brief: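 KeratinoSens cells (HaCaT keratinocytes stably carrying an ARE-luciferase reporter) were seeded at 1,500 cells/well and rested 5 h at 37 C/5% CO2. They were then exposed to compounds in DMSO for 23 h. Viability was read by CellTiter-Fluor fluorescence after 1 h.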

[2] = Nuclear factor erythroid 2-related factor 2/antioxidant responsive element (Nrf2/ARE) small molecule agonists: luciferase reporter gene qHTS assay in human keratinocytes (AID 1919969); also: nearly all actives have a fitted effect of over 35% in size; also: potency is read from the fitted curve at half-maximal effect
[3] = target: Gonadotropin-releasing hormone receptor (Homo sapiens) (UniProt P30968); assay: Human gonadotropin-releasing hormone receptor (GnRHR) small molecule agonists, calcium flux assay in GnRHR-HEK293 cells (AID 1920063); also: nearly all actives have a fitted effect of over 35% in size
Sequence of Gonadotropin-releasing hormone receptor (Homo sapiens) (P30968 whole entry, looked up): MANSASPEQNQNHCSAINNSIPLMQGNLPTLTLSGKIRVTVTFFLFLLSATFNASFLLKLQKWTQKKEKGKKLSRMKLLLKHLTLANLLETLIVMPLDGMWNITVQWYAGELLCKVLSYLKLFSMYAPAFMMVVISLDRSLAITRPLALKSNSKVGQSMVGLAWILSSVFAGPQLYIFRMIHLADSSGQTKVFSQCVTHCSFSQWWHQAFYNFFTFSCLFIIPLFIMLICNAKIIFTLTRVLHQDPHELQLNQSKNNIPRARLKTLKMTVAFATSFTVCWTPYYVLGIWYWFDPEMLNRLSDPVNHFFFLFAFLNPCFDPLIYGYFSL
Method in brief: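 HEK293 cells stably expressing human GnRHR were plated 18 h at 37 °C, loaded with calcium dye 1 h at 37 °C, then given compound in agonist mode; fluorescence (Ex/Em 480/540) read kinetically for 3 min at 1 s intervals.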

[4] = target: KiSS-1 receptor (Homo sapiens) (UniProt Q969F8); assay: Human kisspeptin (KISS1R) small molecule agonists, calcium flux assay in KISS1R-HEK293 cells (AID 1920064; active = well fitted curve in the direction sought with a large enough effect in the repeat runs; an effect the other way counts as inactive or inconclusive)
Sequence of KiSS-1 receptor (Homo sapiens) (Q969F8 whole entry, looked up): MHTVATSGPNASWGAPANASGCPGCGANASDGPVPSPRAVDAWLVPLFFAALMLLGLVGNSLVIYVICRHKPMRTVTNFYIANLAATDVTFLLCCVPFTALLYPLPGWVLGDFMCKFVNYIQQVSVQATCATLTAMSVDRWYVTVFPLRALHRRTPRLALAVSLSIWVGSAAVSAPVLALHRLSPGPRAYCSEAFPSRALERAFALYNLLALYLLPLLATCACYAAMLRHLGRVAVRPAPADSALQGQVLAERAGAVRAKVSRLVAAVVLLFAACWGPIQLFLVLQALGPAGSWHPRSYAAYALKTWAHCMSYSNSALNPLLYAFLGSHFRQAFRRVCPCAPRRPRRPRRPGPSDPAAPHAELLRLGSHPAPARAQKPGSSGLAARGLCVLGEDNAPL
Method in brief: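 HEK293 cells stably expressing human KISS1R were plated 18 h at 37 °C, loaded with calcium dye for 1 h at 37 °C, then given compound by pin tool. Fluorescence (Ex/Em 480/540) was read kinetically for 3 min.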

[5] = G protein-coupled receptor (GPCR) small molecule agonists, calcium flux assay: HEK293 wild type cell line counter screen (AID 1920065)
Method in brief: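 Cells were plated and cultured 18 h at 37 C/5% CO2, then loaded with calcium dye for 1 h at 37 C. Compounds in DMSO were pin-transferred in agonist mode, and fluorescence (Ex/Em 480/540) was read kinetically for 3 min at 1 s intervals.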

[6] = p53 small molecule agonists, cell-based qHTS assay with human liver microsomes (AID 1963577)
Method in brief: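 Fluorescence of the beta-lactamase reporter in p53RE-bla cells, detected with LiveBLAzer substrate (2 h, room temperature, dark), served as the read-out after 16 h compound exposure at 37 C with human liver microsomes and NADPH, each 0.5 mg/mL final.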

[7] = p53 small molecule agonists, cell-based qHTS assay with rat liver microsomes (AID 1963578)
Method in brief: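 Cells carrying a p53 response element–beta-lactamase reporter were plated and rested 5 h, then dosed with compound in DMSO plus rat liver microsomes and NADPH, each at 0.5 mg/mL final. After 16 h at 37 C, LiveBLAzer substrate was added for 2 h.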

[8] = p53 small molecule agonists, cell-based qHTS assay with human liver microsomes: qHTS cell viability counter screen (AID 1963579); also: nearly all actives have a fitted effect of over 45% in size; also: potency is read from the fitted curve at half-maximal effect
Method in brief: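 Cytotoxicity counter screen: p53RE-bla, 4,000 cells/well; 5 h settle, 37 C/5% CO2; cpd + HLM 0.5 mg/mL + NADPH 0.5 mg/mL (final); 16 h, 37 C; CellTiter-Glo, 30 min RT, luminescence.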

[9] = p53 small molecule agonists, cell-based qHTS assay with rat liver microsomes: qHTS cell viability counter screen (AID 1963580); also: nearly all actives have a fitted effect of over 45% in size
Method in brief: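 p53RE-bla HCT-116 cells (4,000/well) rested 5 h at 37 C, then given Tox21 compounds in DMSO with rat liver microsomes (0.5 mg/mL final) plus NADPH (0.5 mg/mL final) for 16 h at 37 C. Viability read by CellTiter-Glo luminescence after 30 min at room temperature.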

[10] = p53 small molecule agonists, cell-based qHTS assay: qHTS cell viability counter screen (AID 1963581); also: nearly all actives have a fitted effect of over 45% in size
Method in brief: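 p53RE-bla HCT-116 cells were exposed to compounds for 16 h at 37 C; after the beta-lactamase FRET read in the same wells, CellTiter-Glo was added and luminescence (intracellular ATP) read after 30 min at room temperature.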

[11] = target: 5-hydroxytryptamine receptor 2A (Homo sapiens) (UniProt P28223); assay: 5-hydroxytryptamine receptor 2A (HTR2A) small molecule agonists, cell-based qHTS assay (AID 1963587); also: nearly all actives have a fitted effect of over 30% in size
Sequence of 5-hydroxytryptamine receptor 2A (Homo sapiens) (P28223 whole entry, looked up): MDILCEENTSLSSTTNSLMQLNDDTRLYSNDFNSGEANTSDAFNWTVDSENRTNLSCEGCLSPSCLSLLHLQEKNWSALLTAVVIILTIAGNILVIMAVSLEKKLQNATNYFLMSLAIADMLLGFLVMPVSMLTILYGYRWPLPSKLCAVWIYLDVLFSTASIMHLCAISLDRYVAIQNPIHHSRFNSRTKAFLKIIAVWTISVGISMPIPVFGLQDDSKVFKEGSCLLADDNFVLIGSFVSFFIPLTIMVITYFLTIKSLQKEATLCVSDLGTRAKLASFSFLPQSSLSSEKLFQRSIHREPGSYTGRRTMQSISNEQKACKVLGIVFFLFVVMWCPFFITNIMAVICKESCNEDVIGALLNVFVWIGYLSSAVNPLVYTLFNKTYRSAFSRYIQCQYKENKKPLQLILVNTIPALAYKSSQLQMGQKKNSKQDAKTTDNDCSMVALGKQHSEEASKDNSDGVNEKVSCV
Method in brief: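 HTR2A-CHO cells, plated 18 h at 37 C/5% CO2, dye-loaded 1 h at 37 C; compounds in DMSO added by pin tool (agonist mode). Intracellular calcium flux read as kinetic fluorescence on FDSS over 2 min at 1 s intervals.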

[12] = target: Muscarinic acetylcholine receptor M1 (Homo sapiens) (UniProt P11229); assay: Cholinergic receptor muscarinic 1 (CHRM1) small molecule agonists, cell-based qHTS assay (AID 1963589); also: nearly all actives have a fitted effect of over 35% in size
Sequence of Muscarinic acetylcholine receptor M1 (Homo sapiens) (P11229 whole entry, looked up): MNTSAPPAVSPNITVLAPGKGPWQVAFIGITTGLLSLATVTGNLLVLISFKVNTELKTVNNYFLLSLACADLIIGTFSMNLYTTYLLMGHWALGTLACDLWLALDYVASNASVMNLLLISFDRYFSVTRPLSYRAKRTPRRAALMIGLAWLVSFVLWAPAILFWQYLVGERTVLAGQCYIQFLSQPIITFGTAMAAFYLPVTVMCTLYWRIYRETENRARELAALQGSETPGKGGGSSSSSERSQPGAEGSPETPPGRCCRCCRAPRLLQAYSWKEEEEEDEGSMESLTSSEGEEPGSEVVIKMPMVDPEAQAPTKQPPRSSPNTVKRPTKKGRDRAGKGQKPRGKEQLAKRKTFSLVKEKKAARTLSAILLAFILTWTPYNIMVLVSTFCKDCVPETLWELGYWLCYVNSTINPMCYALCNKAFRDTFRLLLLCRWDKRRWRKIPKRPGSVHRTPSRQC
Method in brief: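 CHO cells stably expressing human CHRM1, seeded 18 h at 37 C/5% CO2, dye-loaded 1 h at 37 C, then given compound in agonist mode; intracellular calcium fluorescence read kinetically at 1 s intervals. Fifteen concentrations, three independent runs.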

[13] = cAMP Responsive Elements (CRE) small molecule agonists, cell-based qHTS assay (AID 1963590)
Method in brief: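 CRE-bla HEK 293T cells in DMEM with 10% dialyzed FBS, NEAA, pyruvate and 25 mM HEPES were plated 18 h at 37 C/5% CO2, then exposed to compounds in DMSO for 3 h before LiveBLAzer B/G FRET substrate addition.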

[14] = cAMP Responsive Elements (CRE) small molecule antagonists, cell-based qHTS assay (AID 1963591; active = well fitted inhibition curve with a large enough effect in the signal ratio in the repeat runs, not every such curve was filed as active; the % refers to the signal ratio)
Method in brief: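 CRE-bla HEK293T cells were plated 18 h at 37 °C/5% CO2, pinned with compound in DMSO, then stimulated with NKH477 at 0.25 uM final for 3 h. LiveBLAzer B/G FRET substrate was added and plates incubated 2 h at room temperature.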

[15] = target: Beta-2 adrenergic receptor (Homo sapiens) (UniProt P07550); assay: Adrenergic beta2 receptor (ADRB2) small molecule antagonists, cell-based qHTS assay (AID 1963592); also: series mostly up to about 92 µM; nearly all actives have a fitted effect of over 50% in size
Sequence of Beta-2 adrenergic receptor (Homo sapiens) (P07550 whole entry, looked up): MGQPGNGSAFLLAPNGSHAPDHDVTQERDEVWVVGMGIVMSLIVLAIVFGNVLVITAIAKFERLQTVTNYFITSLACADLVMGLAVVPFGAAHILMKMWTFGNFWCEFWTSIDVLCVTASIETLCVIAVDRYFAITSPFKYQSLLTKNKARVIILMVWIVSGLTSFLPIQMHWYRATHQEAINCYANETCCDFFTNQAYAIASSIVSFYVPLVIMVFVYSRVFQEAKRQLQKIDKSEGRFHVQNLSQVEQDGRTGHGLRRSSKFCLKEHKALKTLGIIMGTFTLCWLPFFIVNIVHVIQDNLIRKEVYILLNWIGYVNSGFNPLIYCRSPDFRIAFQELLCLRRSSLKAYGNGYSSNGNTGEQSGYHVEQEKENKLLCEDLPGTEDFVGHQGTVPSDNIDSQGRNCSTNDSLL
Method in brief: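 Cells (CHO, stable ADRB2 overexpression) incubated 18-20hr at 37C; compounds added from DMSO; agonist mix (1nM isoproterenol, 100uM IBMX, 25uM Ro-20-1724) added; 0.5hr RT; d2-cAMP and anti-cAMP-cryptate added; 1hr RT; 665/615 nm read.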

[16] = target: D(2) dopamine receptor (Homo sapiens) (UniProt P14416); assay: Dopamine D2 receptor (DRD2) small molecule agonists, cell-based qHTS assay (AID 1963594); also: nearly all actives have a fitted effect of over 35% in size
Sequence of D(2) dopamine receptor (Homo sapiens) (P14416 whole entry, looked up): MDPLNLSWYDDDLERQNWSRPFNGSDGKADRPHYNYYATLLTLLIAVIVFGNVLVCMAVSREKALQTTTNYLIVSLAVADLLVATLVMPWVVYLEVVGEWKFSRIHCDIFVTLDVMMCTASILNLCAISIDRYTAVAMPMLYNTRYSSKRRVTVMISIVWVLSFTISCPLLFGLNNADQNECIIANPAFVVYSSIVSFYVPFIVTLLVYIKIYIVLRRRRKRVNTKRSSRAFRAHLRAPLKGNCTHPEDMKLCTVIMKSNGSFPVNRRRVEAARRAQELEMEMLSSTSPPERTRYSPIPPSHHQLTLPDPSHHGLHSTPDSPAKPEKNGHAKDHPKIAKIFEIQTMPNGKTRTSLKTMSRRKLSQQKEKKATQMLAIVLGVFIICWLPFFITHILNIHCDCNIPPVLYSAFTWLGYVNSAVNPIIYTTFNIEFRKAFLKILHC
Method in brief: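 HEK293 cells stably expressing DRD2 were cultured 24 h at 37 C, then given Ro20-1724 (0.1 mM final) and compounds for 10 min at room temperature. NKH477 (200nM) was then added for 30 min. cAMP was read by HTRF.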

[17] = target: D(2) dopamine receptor (Homo sapiens) (UniProt P14416); assay: Dopamine D2 receptor (DRD2) small molecule antagonists, cell-based qHTS assay (AID 1963595; active = well fitted inhibition curve with a large enough effect in the signal ratio in the repeat runs, with a control signal flat; the % refers to the signal ratio)
Method in brief: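 Antagonism was scored as restored cAMP in HEK293-DRD2 cells. These cells were stimulated with 200 nM NKH477 and 12 nM quinpirole for 30 min at room temperature, in the presence of 0.1 mM Ro20-1724.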

[18] = target: 5-hydroxytryptamine receptor 2A (Homo sapiens) (UniProt P28223); assay: 5-hydroxytryptamine receptor 2A (HTR2A) small molecule antagonists, cell-based qHTS assay (AID 1963586); also: nearly all actives have a fitted effect of over 45% in size
Method in brief: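 Antagonist-mode intracellular calcium assay: DOI (4 nM) added after 5 min compound pre-incubation at room temperature to dye-loaded HTR2A-CHO cells. Fluorescence followed for 3 min, sampled every second.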

[19] = target: Muscarinic acetylcholine receptor M1 (Homo sapiens) (UniProt P11229); assay: Cholinergic receptor muscarinic 1 (CHRM1) small molecule antagonists, cell-based qHTS assay (AID 1963588); also: nearly all actives have a fitted effect of over 40% in size
Method in brief: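 CHRM1-CHO calcium-flux assay, antagonist mode. Cells were seeded 18 h, dye-loaded 1 h at 37 C and given compound for 5 min at RT, then acetylcholine was added at 50nM. FDSS fluorescence was read 3 min; 15 concentrations, three runs.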

[20] = p53 small molecule agonists, cell-based qHTS assay (AID 1963582; active = well fitted activation curve with a large enough effect in the signal ratio in the repeat runs, not every such curve was filed as active; the % refers to the signal ratio; also: potency is read from the fitted curve at half-maximal effect)
Method in brief: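 p53RE-bla beta-lactamase reporter cells rested 5 h at 37 C/5% CO2, then received compounds in DMSO by pin transfer and were incubated 16 h at 37 C. LiveBLAzer B/G FRET substrate was loaded for 2 h at room temperature before fluorescence reading.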

## CCC(C)NC(N)=O (stereo not drawn)
[1]
  Potency: inactive
[2]
  Potency: inactive
[3]
  Potency: inactive
[4]
  Potency: inactive
[5]
  Potency: inactive
[6]
  Potency: inactive
[7]
  Potency: inactive
[8]
  Potency: inactive
[9]
  Potency: inactive
[10]
  Potency: inactive
[11]
  Potency: inactive
[12]
  Potency: inactive
[13]
  Potency: inactive
[14]
  Potency: inactive
[15]
  Potency: inactive
[16]
  Potency: inactive
[17]
  Potency: inactive

## Oc1ccc(C(c2ccc(O)cc2)C(Cl)(Cl)Cl)cc1
[1]
  Potency: 60.9 µM (active) and 54.5 µM (active)
[2]
  Potency: 27.3 µM (active)
[3]
  Potency: inactive
[4]
  Potency: inactive
[5]
  Potency: inactive
[6]
  Potency: inactive
[7]
  Potency: inactive
[8]
  Potency: inactive
[9]
  Potency: inactive
[10]
  Potency: inactive
[18]
  Potency: inactive
[12]
  Potency: inactive
[16]
  Potency: inactive
[17]
  Potency: inactive

## CC1(C)COCN1
[1]
  Potency: inactive
[2]
  Potency: inactive
[3]
  Potency: inactive
[4]
  Potency: inactive
[5]
  Potency: inactive
[6]
  Potency: inactive
[7]
  Potency: inactive
[8]
  Potency: inactive
[9]
  Potency: inactive
[10]
  Potency: inactive
[18]
  Potency: inactive
[11]
  Potency: inactive
[19]
  Potency: inactive
[12]
  Potency: inactive
[13]
  Potency: inactive
[15]
  Potency: inactive
[16]
  Potency: inactive
[17]
  Potency: inactive

## C=C(CC)C(=O)c1ccc(OCC(=O)O)c(Cl)c1Cl
[1]
  Potency: inactive
[2]
  Potency: 24.2 µM (active) and 29.8 µM (active)
[3]
  Potency: inactive
[4]
  Potency: inactive
[5]
  Potency: inactive
[6]
  Potency: inactive
[7]
  Potency: inactive
[8]
  Potency: inactive
[9]
  Potency: inactive
[10]
  Potency: inactive
[15]
  Potency: inactive
[16]
  Potency: inactive
[17]
  Potency: inactive

## O=C(O)CN(CCN(CC(=O)O)CC(=O)O)CCN(CC(=O)O)CC(=O)O
[1]
  activity change, negative = cytotoxicity: -0.92% [at 19 µM]
[2]
  activity, positive = activation: -0.151% [at 19 µM]
[3]
  activity change: -0.364% [at 11.8 µM, stronger effect = higher value]
[4]
  activation: -1.13% [at 15.8 µM]
[5]
  activation: 1.29% [at 11.8 µM]
[6]
  activation: -9.98% [at 13.5 µM]
[7]
  activation: -0.423% [at 13.6 µM]
[8]
  activity change, negative = cytotoxicity: -3.04% [at 13.5 µM]
[9]
  activity change, negative = cytotoxicity: -9.7% [at 13.5 µM]
[20]
  activation: 12.4% [at 13.5 µM]
[18]
  activity, negative = inhibition: 10.6% [at 12.7 µM]
[11]
  activation: 7.55% [at 15.9 µM]
[19]
  activity, negative = inhibition: 9.64% [at 12.6 µM]
[12]
  activation: -0.409% [at 15.8 µM]
[14]
  activity change, negative = inhibition: 3.68% [at 18.9 µM]
[15]
  activity change, negative = inhibition: 2.09% [at 19 µM]
[16]
  activation: -12% [at 19 µM]

## CC(C)(c1cc(Br)c(OCC(Br)CBr)c(Br)c1)c1cc(Br)c(OCC(Br)CBr)c(Br)c1 (stereo not drawn)
[1]
  Potency: inactive
[2]
  Potency: inactive
[3]
  Potency: inactive
[4]
  Potency: inactive
[5]
  Potency: inactive
[6]
  Potency: inactive
[7]
  Potency: inactive
[8]
  Potency: inactive
[10]
  Potency: inactive
[20]
  Potency: inactive
[18]
  Potency: inactive
[11]
  Potency: inactive
[19]
  Potency: inactive
[12]
  Potency: inactive
[13]
  Potency: inactive
[14]
  Potency: inactive
[15]
  Potency: inactive
[16]
  Potency: inactive
[17]
  Potency: inactive

## CN(C)c1ccc2nc3ccc(=[N+](C)C)cc-3sc2c1
[1]
  Potency: 54.5 µM (active)
[2]
  Potency: 10.4 µM (active) and 15.4 µM (active) and 13.3 µM (active)
[3]
  Potency: inactive
[4]
  Potency: inactive
[5]
  Potency: inactive
[6]
  Potency: inactive
[7]
  Potency: inactive
[8]
  Potency: 8.14 µM (active)
[10]
  Potency: inactive
[20]
  Potency: 28.9 µM (active)
[18]
  Potency: inactive
[11]
  Potency: inactive
[19]
  Potency: inactive
[12]
  Potency: inactive
[13]
  Potency: inactive
[14]
  Potency: inactive

## CCc1ccc(C=O)cc1
[1]
  Potency: inactive
[2]
  Potency: inactive
[3]
  Potency: inactive
[4]
  Potency: inactive
[5]
  Potency: inactive
[6]
  Potency: inactive
[7]
  Potency: inactive
[8]
  Potency: inactive
[9]
  Potency: inactive
[20]
  Potency: inactive
[18]
  Potency: inactive
[11]
  Potency: inactive
[19]
  Potency: inactive
[12]
  Potency: inactive
[13]
  Potency: inactive
[14]
  Potency: inactive
[15]
  Potency: inactive
[16]
  Potency: inactive
[17]
  Potency: inactive
